Assay results published in PubChem BioAssay AID651692 (Broad Institute, 2012).
Entries with a potency or affinity are not part of this list. Active and inactive are the calls of the source.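 Rule for the calls: active = fitted half-maximal concentration for loss of cell signal no higher than twice the top valid tested concentration; inconclusive = flat curve at 30 to 70% inhibition, or poor fit; inactive = flat within 30%, signal rise, or potency above limit.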

Experiment: cytotoxicity toward MDA-MB-231 breast cancer cells – cell-based, CellTiter-Glo luminescence, cherry-pick, cytotoxicity control for RAD54 inhibitor project, dose response (AID 651692);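 note: more negative values mean stronger loss of viable cell signal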
Conditions: MDA-MB-231 viability, 24 h; series mostly up to 26 µM
In the case of `O=C(CN1CCCC1)Nc1ccc(-c2nc3cc(NC(=O)CN4CCCC4)ccc3o2)cc1`, the outcome is reported as “inactive”.
With `CCN1CCN(C(=S)Nc2ccc3nc(N4CCN(CC)CC4)cc(C)c3c2)CC1` the outcome was “inactive”.
For `CCN(CC)CCCNC(=O)c1cc2c(-c3cccc(OC)c3)nn(C)c2s1`, the outcome was “inactive”.
In the case of `CCCNc1nc2nc3ccccn3c(=O)c2cc1C(=O)NCCN1CCOCC1`, the outcome is reported as “inactive”.
With `CNC(C)C#Cc1ccc2oc3cccc(OC)c3c(=O)c2c1` (stereo not given) the outcome was “inactive”.
With `CCNCCNC(=O)c1c(O)c2cccc3c2n(c1=O)CCC3` the outcome was “inactive”.
In the case of `N=c1n(CCN2CCCCC2)c2ccccc2n1CC(=O)c1cccc([N+](=O)[O-])c1`, the outcome is reported as “inactive”.
In the case of `Cc1c(O)c(CN(C)C)cc2c1oc(=O)c1ccccc12`, the outcome is reported as “inactive”.
In the case of `Cc1ccc(-c2nc(NCCN3CCOCC3)c3ccccc3n2)cc1`, the outcome is reported as “inactive”.
For `Cc1ccc2oc(=O)c3cc(C(=O)NCCCN4CCN(C)CC4)sc3c2c1`, the outcome was “inactive”.
With `Cc1ccc2oc(=O)c3cc(C(=O)NCCCN4C(C)CCCC4C)sc3c2c1` (stereo not given) the outcome was “inactive”.
In the case of `Cc1nnc2c(N3CCN(CCO)CC3)nc3ccccc3n12`, the outcome is reported as “inactive”.
In the case of `CN(C)CCSc1nc(N)c2c3c(sc2n1)CN(C)CC3`, the outcome is reported as “inactive”.
In the case of `Cc1ccc2c(c1)c1nc3ccccc3nc1n2CCN1CCOCC1`, the outcome is reported as “inactive”.
In the case of `O=C(CN1CCCCC1)n1c2ccccc2c2ccccc21`, the outcome is reported as “inactive”.
In the case of `CN(C)CCNC(=O)c1cccc(-c2cnc3c(NC=O)cc(-c4ccc(C(=O)N5CCOCC5)cc4)cn23)c1`, the outcome is reported as “inactive”.
With `Cc1ccc2nc(C)c3c(c2c1)N(c1ccc(F)cc1)CC3` the outcome was “inactive”.
For `CCN(CC)CCN1C(=O)c2cccc3cc(N)cc(c23)C1=O`, the outcome was “inactive”.
In the case of `Cc1cc(Nc2ccc3c(c2)OCCO3)c2cccc(C)c2n1`, the outcome is reported as “inactive”.
For `CCOC(=O)c1c(CN2CCCCC2)n(C)c2cc(Br)c(OC)cc12`, the outcome was “inactive”.
With `Cc1ccc2nc3c(c(N)c2c1)CCN3c1ccccc1` the outcome was “inactive”.
With `COc1ccc2c(c1)c1ncn(CCN3CCCC3)c(=O)c1n2C` the outcome was “inactive”.
For `CCN(CC)CCn1c2ccccc2c2nc3ccc([N+](=O)[O-])cc3cc21`, the outcome was “inactive”.
For `CN1CCN(CCCNC(=O)c2cc3c(-c4ccc(Cl)cc4)nn(C)c3s2)CC1`, the outcome was “inactive”.
In the case of `Cc1cccn2c(=O)c3cc(C(=O)NCCN4CCOCC4)c(=N)n(CCN4CCOCC4)c3nc12`, the outcome is reported as “inactive”.
For `CCN(CC)CCNC(=S)Nc1ccc2nc(N3CCN(CC)CC3)cc(C)c2c1`, the outcome was “inactive”.
In the case of `CN(C)CCCN(C(=O)c1ccc([N+](=O)[O-])o1)c1nc2cc3c(cc2s1)OCO3`, the outcome is reported as “inactive”.
In the case of `COc1ccc(Nc2cc(C)nc3ccc(OC)cc23)cc1`, the outcome is reported as “inactive”.
With `c1ccc(CNc2c3ccccc3nc3ccccc23)cc1` the outcome was “inactive”.
For `Cc1cc(C)n(-c2nc(NCCN(C)C)c3c4c(sc3n2)COC(C)(C)C4)n1`, the outcome was “inactive”.
In the case of `CCN(CC)CCNc1ccc(CO)c2oc3cc(Cl)ccc3c(=O)c12`, the outcome is reported as “inactive”.
With `CCN(CC)CCn1c2ccc(F)cc2c2nc(C)sc21` the outcome was “inactive”.
In the case of `O=C(Nc1ccc(C2=NCCN2)cc1)c1ccc(C(=O)Nc2ccc(C3=NCCN3)cc2)c(Cl)c1`, the outcome is reported as “inactive”.
With `CCNC1CCC(Nc2ccnc3cc(Cl)ccc23)CC1` (stereo not given) the outcome was “inactive”.
In the case of `Cc1cccn2c(=O)c3cc(C(=O)NC4CCCC4)c(=N)n(CCCN4CCOCC4)c3nc12`, the outcome is reported as “inactive”.
In the case of `CCN1CCN(c2nn3c(=O)c4ccccc4nc3c3ccccc23)CC1`, the outcome is reported as “inactive”.
In the case of `CC1CCCCN1CCNC(=O)c1cc2c(=O)n(C)c3ccccc3c2n1C` (stereo not given), the outcome is reported as “inactive”.
For `CCNC(=O)c1cc2c(=O)n3cccc(C)c3nc2n(CCc2ccccc2)c1=N`, the outcome was “inactive”.
For `CCN(CC)CC(=O)Nc1cccc2c1C(=O)c1ccccc1C2=O`, the outcome was “inactive”.
With `CCOc1cc2[nH]c(=O)n(Cc3ccc(C(=O)NCCCN4CCC(C)CC4)cc3)c(=O)c2cc1OCC` the outcome was “inactive”.
